{"source": "PubChem BioAssay (Tox21)", "note": "Results filed as inconclusive are left out. Where a call stands in place of a potency, no number is given. Calls of active or inactive are those of the source. Calls follow the shape of the dose curve; as a rule, active = well fitted inhibition curve with a large enough effect in the signal ratio in the repeat runs (not every such curve was filed as active); inconclusive = weak or mixed curves, or effect the other way; inactive = no such curve, though single readings can be large or run the other way; the % refers to the signal ratio. Potency is read from the fitted curve at half-maximal effect.", "data": [{"biological_target": "Bile acid receptor (Homo sapiens) (UniProt Q96RI1)", "sequence (Q96RI1 whole entry, looked up)": "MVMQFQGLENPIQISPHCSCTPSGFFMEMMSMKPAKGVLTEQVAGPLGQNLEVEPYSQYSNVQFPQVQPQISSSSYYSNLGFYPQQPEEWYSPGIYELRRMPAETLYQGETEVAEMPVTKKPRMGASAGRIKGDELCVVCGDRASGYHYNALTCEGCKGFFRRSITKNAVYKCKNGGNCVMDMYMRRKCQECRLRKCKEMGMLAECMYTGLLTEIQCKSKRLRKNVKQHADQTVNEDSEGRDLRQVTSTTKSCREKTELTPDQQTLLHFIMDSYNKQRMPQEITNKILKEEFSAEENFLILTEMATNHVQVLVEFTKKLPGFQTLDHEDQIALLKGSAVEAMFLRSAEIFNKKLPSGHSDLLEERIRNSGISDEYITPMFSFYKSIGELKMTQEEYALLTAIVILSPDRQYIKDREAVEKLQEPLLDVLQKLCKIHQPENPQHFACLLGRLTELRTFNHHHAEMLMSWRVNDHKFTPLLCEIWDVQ", "experiment": "qHTS assay to identify small molecule antagonists of the farnesoid-X-receptor (FXR) signaling pathway (AID 743217)", "conditions": "HEK293T FXR-UAS-bla, beta-lactamase ratio, CDCA-stimulated, 16 h; series mostly up to 62.6 µM", "text": "U.S. Tox21 Program National Center for Advancing Translational Sciences [NCATS] NIH Chemical Genomics Center [NCGC] U.S. Environmental Protection Agency [EPA] National Institutes of Environmental Health Sciences [NIEHS] National Toxicology Program [NTP] U.S. Food and Drug Administration [FDA] Tox21 Assay Overview: The farnesoid-X-receptor (FXR), a nuclear hormone receptor, is highly expressed in liver, intestine, kidney and adrenal cortex. Natural ligands of FXR are the bile acids (Cholic acid, Chenodeoxy cholic acid etc). FXR is an important regulator of diverse metabolic pathways, including the bile acid homeostasis, lipid and glucose metabolisms. FXR regulates the expression of target genes by binding either as a monomer or as a heterodimer with the retinoid X receptor (RXR). Numerous studies have reported that FXR exerts protective function during cholestasis, diabetes, liver regeneration, and cancer. To identify compounds that inhibit FXR signaling, GeneBLAzer FXR-UAS-bla HEK 293T cell line (Invitrogen, Carlsbad, CA) containing a beta-lactamase reporter gene under the control of a UAS response element was used to screen the Tox21 10K compound library.\nTox21 Assay Protocol Summary: FXR-bla cells were dispensed at 5000 cells/5uL/well in 1536-well black wall/clear bottom plates using a Multidrop Combi (Thermo Fisher Scientific, Waltham, MA) dispenser. After the assay plates were incubated at 37C and 5% CO2 for 5 h, 23 nL of compounds dissolved in DMSO, positive controls or DMSO only was transferred to the assay plate by a Pintool station (Kalypsys, San Diego, CA), followed by addition of 1 uL Chenodeoxycholic acid (50 uM, final concentration in the wells). The assay plates were incubated at 37C for 16 h. After 1 uL of LiveBLAzerTM B/G FRET substrate was added using a Bioraptr Flying Reagent Dispenser (FRD) workstation (Beckman Coulter, Indianapolis, IN), the plates were incubated at room temperature for 2 h, and fluorescence intensity was measured by an Envision plate reader (PerkinElmer, Shelton, CT).", "values": [{"smiles": "CC(Oc1cccc(Cl)c1)C(=O)O", "note": "(stereo not given)", "Potency": "inactive"}, {"smiles": "CN(C)c1ccc(N=O)cc1", "Potency": "inactive"}, {"smiles": "O=C(O)C(Cl)(Cl)Br", "Potency": "inactive"}, {"smiles": "CC(=O)NNc1ccccc1", "Potency": "inactive"}, {"smiles": "CN[C@@H](C)[C@H](O)c1ccccc1", "Potency": "inactive"}, {"smiles": "COCc1cnc(C2=NC(C)(C(C)C)C(=O)N2)c(C(=O)O)c1", "note": "(stereo not given)", "Potency": "inactive"}, {"smiles": "CC(=O)OC(c1ccccc1)C(Cl)(Cl)Cl", "note": "(stereo not given)", "Potency": "inactive"}, {"smiles": "O=C=NC1CCCCC1", "Potency": "inactive"}, {"smiles": "CC(C)c1ccc(OP(=O)(Oc2ccc(C(C)C)cc2)Oc2ccc(C(C)C)cc2)cc1", "Potency": "22 µM (active)"}, {"smiles": "C[C@H]1[C@@H]2Cc3ccc(O)cc3[C@@]1(C)CCN2C", "Potency": "inactive"}, {"smiles": "Cc1nc(N(C)C)nc(OC(=O)N(C)C)c1C", "Potency": "inactive"}, {"smiles": "NNCCO", "Potency": "inactive"}, {"smiles": "CNC(=O)Oc1cccc(N=CN(C)C)c1", "Potency": "inactive"}, {"smiles": "Oc1cccc(Cl)c1", "Potency": "inactive"}, {"smiles": "CCCBr", "Potency": "inactive"}, {"smiles": "SCc1ccccc1", "Potency": "inactive"}, {"smiles": "c1ccc2sc(SNC3CCCCC3)nc2c1", "Potency": "inactive"}, {"smiles": "CCOP(=S)(S)OCC", "Potency": "inactive"}, {"smiles": "CON(C)C(=O)Nc1ccc(Cl)cc1", "Potency": "inactive"}, {"smiles": "COc1ccc(C(O)(c2cncnc2)C2CC2)cc1", "note": "(stereo not given)", "Potency": "inactive"}, {"smiles": "C=CC(=O)OCC", "Potency": "inactive"}, {"smiles": "O=C(N/N=C/c1ccc([N+](=O)[O-])o1)c1cc([N+](=O)[O-])cc([N+](=O)[O-])c1O", "Potency": "inactive"}, {"smiles": "OCCSSCCO", "Potency": "inactive"}, {"smiles": "CC(C)(C#N)C(C)(C)C#N", "Potency": "inactive"}, {"smiles": "CCOC(C(=O)OCCN(C)C)(c1ccccc1)c1ccccc1", "Potency": "inactive"}, {"smiles": "COC1CC(=C(c2cccs2)c2cccs2)C[N+](C)(C)C1", "note": "(stereo not given)", "Potency": "inactive"}, {"smiles": "COc1ccccc1N1CCNCC1", "Potency": "inactive"}, {"smiles": "OCC1CO1", "note": "(stereo not given)", "Potency": "inactive"}, {"smiles": "C#CC(O)(C=CCl)CC", "note": "(stereo not given)", "Potency": "inactive"}, {"smiles": "CCCSP(=S)(OCC)Oc1ccc(SC)cc1", "note": "(stereo not given)", "Potency": "inactive"}, {"smiles": "O=[N+]([O-])O[C@H]1CO[C@H]2[C@@H]1OC[C@H]2O[N+](=O)[O-]", "Potency": "inactive"}, {"smiles": "CCSCc1ccccc1OC(=O)NC", "Potency": "inactive"}, {"smiles": "CC1(C)CC(=O)CC(C)(C)N1[O]", "Potency": "inactive"}, {"smiles": "O=C(O)C(O)C(O)C(=O)O", "note": "(stereo not given)", "Potency": "inactive"}, {"smiles": "CC(O)CN1CCN(CC(=O)[O-])CCN(CC(=O)[O-])CCN(CC(=O)[O-])CC1.[Gd+3]", "note": "(stereo not given)", "Potency": "inactive"}, {"smiles": "CC(C)CCCCCCCOC(=O)c1ccccc1C(=O)OCCCCCCCC(C)C", "Potency": "inactive"}, {"smiles": "OCCCl", "Potency": "inactive"}, {"smiles": "CCOC(=O)NC(O)C(Cl)(Cl)Cl", "note": "(stereo not given)", "Potency": "inactive"}, {"smiles": "O=C(O)C(F)(F)C(F)(F)C(F)(F)C(F)(F)C(F)(F)C(F)(F)C(F)(F)C(F)(F)F", "Potency": "inactive"}, {"smiles": "CC(C)(C)N(NC(=O)c1ccc(Cl)cc1)C(=O)c1ccccc1", "Potency": "inactive"}]}]}
